# Source: PubChem BioAssay
# Unmarked numbers belong to inactive results. No rule for the calls is given here.
# Test system: Aerobactin synthetase IucA (Klebsiella pneumoniae hvKP1)
# Test: Biochemical IucA enzyme inhibition primary screen of the Spectrum library (AID 1346200);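 also: 100% = wells without compound and 0% = wells lacking enzyme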
# Conditions: malachite green pyrophosphate, A620, at 8 µM, active compounds read low
row,SMILES,activity remaining [%]
1,COc1cc2c(cc1-c1coc3c4c(c(OC)cc3c1=O)OC(C)(C)C=C4)OCO2,110
2,C[C@@H]1CC[C@H]2[C@@H](C)C(O)O[C@@H]3OC4(C)CC[C@@H]1[C@]32OO4 (stereo not given in full),106
3,CC(Cc1ccc(O)c(O)c1)(NN)C(=O)O (stereo not given),111
4,NCC[C@@H](O)C(=O)N[C@@H]1C[C@H](N)[C@@H](O[C@H]2O[C@H](CN)[C@@H](O)[C@H](O)[C@H]2O)[C@H](O)[C@H]1O[C@H]1O[C@H](CO)[C@@H](O)[C@H](N)C1O (stereo not given in full),113
5,CCOC(=O)C(C)(N)Cc1ccc(O)c(O)c1 (stereo not given),105
